Screens as filed in PubChem BioAssay.
FBA Mtb inh = inhibits M. tuberculosis FBA enzyme | P9WQA3 | purified M. tuberculosis FBA, fluorescence read-out | inhibition, % at 1 µM | actives 2.3% (n = 360,000);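 also: 0% = vehicle and 100% = reference inhibitor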
Rv3671c inh = inhibits the M. tuberculosis serine protease Rv3671c | AID 2606 | actives 0.048% (n = 320,000) | inhibition, % at 5.96 µM | P9WHR9; in the data active = inhibition above about 38%;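 also: extracellular domain of Rv3671c used as enzyme; 0% = enzyme with DMSO and 100% = no enzyme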
Mtb hypoxia inh = reduces hypoxia-regulated biosensor signal in M. tuberculosis; M. tuberculosis hypoxia-regulated fluorescent reporter, fluorescence; AID 1159583; actives 0.1% (n = 300,000); fluorescence inhibition, % (concentration not given with the values); in the data active = fluorescence inhibition mostly above about 23%, no sharp cut-off; inactive = mostly below about 17%
FadD28 binding = inhibitors of Mycobacterium tuberculosis FadD28 bisubstrate binding | FadD28 bisubstrate probe binding, fluorescence polarization | inhibition, % at 12.5 µM | actives 0.22% (n = 360,000) | AID 588549; in the data active = inhibition above about 8.5%, passing the limit was not always enough
UGM FP inh = inhibitors of M. tuberculosis UDP-galactopyranose mutase; purified UGM, fluorescence polarization probe displacement; inhibition, % at 10 µM; actives 0.06% (n = 320,000); AID 504406; in the data active = inhibition above about 10%, passing the limit was not always enough
Target sequence (P9WIQ1 whole entry, looked up): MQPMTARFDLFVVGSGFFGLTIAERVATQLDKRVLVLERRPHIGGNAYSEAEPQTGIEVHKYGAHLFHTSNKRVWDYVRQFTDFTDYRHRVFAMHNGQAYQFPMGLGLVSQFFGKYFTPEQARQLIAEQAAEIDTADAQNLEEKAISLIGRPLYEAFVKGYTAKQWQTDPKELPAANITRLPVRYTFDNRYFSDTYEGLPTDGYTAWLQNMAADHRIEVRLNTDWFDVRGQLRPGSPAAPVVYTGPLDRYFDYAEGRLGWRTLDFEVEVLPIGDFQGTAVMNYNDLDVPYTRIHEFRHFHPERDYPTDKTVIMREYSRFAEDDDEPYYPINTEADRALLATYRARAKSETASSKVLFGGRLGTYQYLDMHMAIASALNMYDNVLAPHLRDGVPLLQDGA
GDH-TPI counter-1 = counter-screen for M. tuberculosis FBA inhibitors: GDH-TPI coupled enzymes | GDH-TPI coupled enzyme counterscreen, NADH absorbance | inhibition, % at 4.8 µM | actives 1.2% (n = 360,000) | AID 588335; in the data active = inhibition above about 30%;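 also: 0% = DMSO wells and 100% = wells lacking the enzyme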
Mtb FBA inh conf = Mtb FBA inhibition, confirmed. shares compounds with FBA Mtb inh. purified M. tuberculosis FBA, fluorescence read-out. inhibition, % at 1 µM. actives 78% (n = 5,600);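 also: 0% = vehicle wells and 100% = reference inhibitor wells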
GDH-TPI counter-2 = GDH-TPI inhibition counter-screen for FBA inhibitors | shares compounds with FBA Mtb inh | inhibition, % at 1 µM | GDH-TPI coupled enzyme counterscreen, fluorescence | actives 81% (n = 5,600); in the data active = inhibition above about 10%
Active calls of the source: *. An excerpt weighted towards active compounds, which were near 3.5% of everything screened. Rule as the data show it, unless noted: active = inhibition above about 27%; inactive = the rest.

`O=C(c1cc(-c2ccco2)nc2ccccc12)N1CCN(Cc2ccccc2)CC1` gave FBA Mtb inh 50*, Rv3671c inh -3, Mtb hypoxia inh 1, FadD28 binding -3, UGM FP inh 0, GDH-TPI counter-1 0, Mtb FBA inh conf 138* and GDH-TPI counter-2 148*.
Screening O=C(O)c1ccccc1NC(=O)N1CCOCC1 returned FBA Mtb inh 32*, Rv3671c inh 6, Mtb hypoxia inh 3, FadD28 binding 0, UGM FP inh 0, GDH-TPI counter-1 3, Mtb FBA inh conf 112* and GDH-TPI counter-2 90*.
For CN(C)c1ccc(NC(=O)Nc2ccc3c(c2)c(=O)n(C)n3Cc2ccccc2)cc1 the results were FBA Mtb inh 2, FadD28 binding -4 and GDH-TPI counter-1 8.
`Nc1nc2ncc(CNc3ccc(C(=O)N[C@@H](CCC(=O)O)C(=O)O)cc3)nc2c(=O)[nH]1` gave FBA Mtb inh 44*, Rv3671c inh 0, FadD28 binding -1, UGM FP inh 3, GDH-TPI counter-1 17, Mtb FBA inh conf 113* and GDH-TPI counter-2 90*.
COC(=O)C1=C(c2ccc3ccccc3c2)CC2CCC1N2C(=O)NC(C)C (centres undefined) was read as Mtb hypoxia inh 8.
Screening c1ccc(-c2cc3ccccc3[nH]2)cc1 returned FBA Mtb inh 60*, Rv3671c inh 9, Mtb hypoxia inh 3, FadD28 binding 0, UGM FP inh -3, GDH-TPI counter-1 5, Mtb FBA inh conf 114* and GDH-TPI counter-2 93*.
For C#Cc1ccc(C2C=C(C(=O)OCC=C)OC(OCC)C2CCCO)cc1 (centres undefined) the results were Mtb hypoxia inh 7.
For Cc1ccc(C)c(NC(=O)CSc2nc3nc(-c4cccs4)cc(C(F)(F)F)c3c(=O)[nH]2)c1 the results were FBA Mtb inh 44*, Rv3671c inh -48, Mtb hypoxia inh 10, FadD28 binding -6, UGM FP inh -1, GDH-TPI counter-1 5, Mtb FBA inh conf 86* and GDH-TPI counter-2 82*.
COC(=O)C1=CC(C(=O)OC)C2C3=C(C(=O)[C@]2(C)NC(=O)c2ccccc2)C(C)n2c(=O)n(-c4ccccc4)c(=O)n2C3C1 (some centres undefined) was read as Mtb hypoxia inh 12.
Screening CCNC(=O)COC(=O)c1ccc(-c2nc3ccccc3s2)s1 returned FBA Mtb inh 59*, Rv3671c inh 2, Mtb hypoxia inh 4, FadD28 binding -3, UGM FP inh -1, GDH-TPI counter-1 21, Mtb FBA inh conf active and GDH-TPI counter-2 active.
`CC1=NCCc2c1[nH]c1cc(O)ccc21` gave FBA Mtb inh 74*, Rv3671c inh 6, Mtb hypoxia inh 0, FadD28 binding -1, UGM FP inh 31*, GDH-TPI counter-1 27, Mtb FBA inh conf 94* and GDH-TPI counter-2 48*.
Cc1nc(N2CCN(C(=O)c3ccco3)CC2)c(C#N)c2c1CCCC2 was read as FBA Mtb inh 38*, Rv3671c inh 1, Mtb hypoxia inh 1, FadD28 binding -1, UGM FP inh -1, GDH-TPI counter-1 11, Mtb FBA inh conf 98* and GDH-TPI counter-2 83*.
Screening O=C(O)c1cc2ccc(O)cc2oc1=O returned FadD28 binding -1 and GDH-TPI counter-1 17.
Cc1ccc(S(=O)(=O)Nc2ccccc2C(=O)Nc2ccc(S(=O)(=O)Nc3nccc(C)n3)cc2)cc1 was read as FBA Mtb inh 66*, Rv3671c inh -6, Mtb hypoxia inh 16, FadD28 binding -3, UGM FP inh 0, GDH-TPI counter-1 9, Mtb FBA inh conf 35* and GDH-TPI counter-2 20*.
CCOc1ccccc1C=NNC(=O)CNC(=O)c1ccc(S(=O)(=O)N2CCOCC2)cc1 was read as Mtb hypoxia inh 2.
For O=S1c2ccccc2-c2ccccc21 the results were FBA Mtb inh 1, FadD28 binding -2 and GDH-TPI counter-1 -1.
